Source: PubChem
Compounds with a hit are over-represented: about 4% of the library has one in this group of screens.
ERAP1 inh: blocks human ERAP1 aminopeptidase activity; Q9NZ08; AID 652197; 340,000 compounds, 0.15% hits; inhibition, % at 10.7 µM; recombinant ERAP1, Leu-AMC fluorescence, 60 min;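 active = mean replicate inhibition of at least 30%, or all replicates individually reaching that 30% level; inactive = mean below 30% and not every replicate reaching it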;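 also: 0% = neutral control wells and 100% = L-leucinethiol positive control wells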
Target sequence (Q9NZ08 whole entry, looked up): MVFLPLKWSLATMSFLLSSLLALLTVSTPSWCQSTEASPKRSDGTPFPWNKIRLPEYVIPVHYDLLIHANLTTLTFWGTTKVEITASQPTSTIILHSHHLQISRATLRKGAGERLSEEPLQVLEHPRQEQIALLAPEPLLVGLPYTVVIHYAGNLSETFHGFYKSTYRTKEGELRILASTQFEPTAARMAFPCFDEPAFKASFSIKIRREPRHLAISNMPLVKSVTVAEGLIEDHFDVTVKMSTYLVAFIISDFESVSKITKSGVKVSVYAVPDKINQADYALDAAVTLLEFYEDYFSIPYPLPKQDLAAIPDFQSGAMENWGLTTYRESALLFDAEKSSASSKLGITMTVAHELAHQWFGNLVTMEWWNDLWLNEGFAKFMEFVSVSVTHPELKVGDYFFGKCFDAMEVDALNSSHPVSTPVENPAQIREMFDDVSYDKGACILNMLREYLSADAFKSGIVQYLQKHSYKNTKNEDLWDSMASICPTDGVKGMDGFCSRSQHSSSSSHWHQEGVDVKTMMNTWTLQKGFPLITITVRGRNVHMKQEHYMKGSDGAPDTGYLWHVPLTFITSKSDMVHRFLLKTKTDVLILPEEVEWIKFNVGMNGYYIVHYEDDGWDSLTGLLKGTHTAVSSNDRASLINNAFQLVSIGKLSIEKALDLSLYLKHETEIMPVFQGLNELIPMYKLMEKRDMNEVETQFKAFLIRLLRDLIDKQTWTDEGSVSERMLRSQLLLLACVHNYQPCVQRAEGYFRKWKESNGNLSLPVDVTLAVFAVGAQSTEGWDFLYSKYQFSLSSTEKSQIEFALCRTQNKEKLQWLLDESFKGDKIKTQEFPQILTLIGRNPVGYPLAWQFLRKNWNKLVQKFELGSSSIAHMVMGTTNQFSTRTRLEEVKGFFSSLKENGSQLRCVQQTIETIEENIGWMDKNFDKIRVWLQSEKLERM
DENV2 CPE: DENV2-induced cell death inhibition; 350,000 compounds, 1.7% hits; CPE inhibition, % at 9.99 µM; DENV2-infected cells, cytopathic effect rescue, plate reader; AID 651640; in the data active = CPE inhibition above about 20%, passing the limit was not always enough; inconclusive = no clear call, values can overlap the other calls; tested in BHK-21 cells;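 also: 0% = median of neutral control wells and 100% = median of positive control wells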
RAD52 anneal inh: blocks human RAD52 DNA annealing | P43351 | recombinant RAD52 DNA annealing, FRET fluorescence | inhibition, % at 18.7 µM | 360,000 compounds, 0.46% hits | AID 651710;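 active = every replicate showing at least 50% inhibition; inconclusive = mean inhibition at least 50% but not in every replicate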
FGF22 binding: binders of recombinant human FGF22 by thermal shift; Q9HCT0; activity (Tm shift, normalised), % at 9.99 µM; 340,000 compounds, 1.5% hits; AID 651658; SYPRO orange fluorescence; percent of sucrose octasulfate shift, DMSO zero;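 active = mean Tm shift, scaled 0 neutral to 100 positive control, at about 1.3% or above, every replicate too, limit read from the data; inconclusive = no clear call, values can overlap the other calls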
AF4-AF9 inh: MLL-AF4/AF9 protein interaction inhibition; AlphaScreen, biotin-AF4 peptide binding to FLAG-AF9; P42568; inhibition, % at 10 µM; 350,000 compounds, 0.47% hits;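 active = every replicate reaching a set inhibition limit, whatever the replicate mean, cut at about 25% in these data; inconclusive = mean inhibition reaches that limit but some replicates miss it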;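 also: 0% = plate neutral control median and 100% = total signal loss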
Starred values were filed as active, the others as inactive; ? = inconclusive; · = no result shown.

SMILES | ERAP1 inh | DENV2 CPE | RAD52 anneal inh | FGF22 binding | AF4-AF9 inh
CC(O)CNC1c2ccccc2CC1O (stereo not given) | 1 | 63* | -12 | · | -47
Cc1nc2nc(N)nc(OCc3ccccc3)c2nc1C | · | 1 | -32 | 0 | -2
O=C(NCC[C@H]1CC[C@H](NC(=O)c2cnccn2)[C@@H](CO)O1)Nc1ccc(F)cc1 | 1 | 22* | 10 | 0 | 13
COCC(=O)Nc1ccc2c(c1)OC[C@H](C)N(Cc1ccccc1F)C[C@H](C)[C@H](OC)CN(C)C2=O | -1 | 17 | 4 | 0 | 3
C[C@H]1CN([C@@H](C)CO)C(=O)c2cccc(NS(=O)(=O)c3ccccc3)c2O[C@H]1CN(C)Cc1ccc(Oc2ccccc2)cc1 | 0 | -2 | 2 | 0 | -3
O=C(C1CCOCC1)N1C[C@@H]2[C@H](c3ccccc31)[C@@H](CO)N2C(=O)Cc1ccccc1 | 2 | 19 | 7 | 0 | -1
Cc1nc(CN(C)C(=O)c2cc(COc3ccc4ncccc4c3)on2)cs1 | -2 | -2 | -7 | 43* | -1
C#CCOCCOCCOCCNc1nc(N2CCN(C(=O)CCCCCCCCCCNC(=O)Cn3cc(C[C@@H](C)O)nn3)CC2)nc(N2CCN(C(=O)CCCCCCCCCCNC(=O)[C@@H](CCC(=O)O)n3cc(CCCCCN)nn3)CC2)n1 | -5 | -9 | -10 | -1 | 8
NC(=O)NC(=O)COC(=O)CC12CC3CC(CC(C3)C1)C2 | 3 | -6 | 4 | 44* | 2
O=C(/C=C/c1ccccc1)c1ccc(NC2=NCCCS2)cc1 | 7 | -2 | 27 | 0 | 10
C#CCOCCOCCOCCNc1nc(N2CCN(C(=O)CCCCCCCCCCNC(=O)[C@H](CO)n3cc(CCCSC)nn3)CC2)nc(N2CCN(C(=O)CCCCCCCCCCNC(=O)[C@H](CCCCN)n3cc(CCO)nn3)CC2)n1 | -3 | -2 | 55* | -1 | 19
CCCCNC(=O)C[C@@H]1C[C@@]2(C(=O)OC)CC(C)(C)CC=C2N(CCc2ccc(OC)c(OC)c2)C1=O | -4 | 15 | -3 | 40* | 4
COCC#Cc1ccc2c(c1)O[C@H](CN(C)S(=O)(=O)c1cccc(F)c1)[C@@H](C)CN([C@H](C)CO)S2(=O)=O | -2 | -1 | -24 | -1 | -2
Cc1noc(C)c1S(=O)(=O)N(C)C[C@H]1Oc2ccc(NC(=O)C3CC3)cc2CC(=O)N([C@H](C)CO)C[C@@H]1C | -1 | 6 | 16 | 0 | -3
O=S(=O)(NCc1c(Cl)cccc1Oc1ccccc1)c1ccccc1 | 0 | 32* | -6 | 0 | ·
Cn1cnnc1Sc1ccc(C(=O)OCC(=O)NCC(F)(F)F)cc1[N+](=O)[O-] | 0 | -3 | 1 | 0 | -3
CO[C@H]1CN(C)C(=O)c2cc(NC(C)=O)ccc2OC[C@H](C)N(Cc2nccs2)C[C@@H]1C | 3 | 32* | 4 | -1 | -9
CC(C)c1cn(CC[C@H]2CC[C@@H](NS(=O)(=O)Cc3ccccc3)[C@H](CO)O2)nn1 | 2 | 8 | -10 | 0 | 1
C[C@@H]1CN([C@@H](C)CO)C(=O)c2cccc(NC(=O)c3ccc(-c4nccs4)cc3)c2O[C@@H]1CN(C)C(=O)Nc1ccc(C(F)(F)F)cc1 | 0 | 0 | 35 | 1.4* | 5
CCOc1cccc2sc(N(CCCN(C)C)C(=O)c3ccc(S(=O)(=O)N(C)c4ccccc4)cc3)nc12 | -2 | 7 | 49 | 44* | 12
Cc1cccc(OCC(=O)NNC(=O)C2CCCCC2C(=O)O)c1 (stereo not given) | -2 | 22* | -16 | 0 | -8
COc1cccc(CC(=O)OCC(=O)Nc2nnc(-c3ccccc3)o2)c1 | -1 | 103* | -11 | · | -6
Nc1[nH]c(C(=O)c2ccccc2)c(-c2ccc(Cl)cc2)c1C(=O)c1c[nH]c2ccccc12 | 0 | 28* | -19 | 0 | ·
O=C1CNC(=S)N1Cc1ccc(Cl)cc1 | 1 | 4 | -8 | 0 | 1
CCCC(=O)Nc1ccc2c(c1)C(=O)N(C)[C@H]1CC[C@H](CC(=O)NCCCN(C)C)O[C@H]1CO2 | 3 | 49* | 17 | 0 | 1
SMILES | ERAP1 inh | DENV2 CPE | RAD52 anneal inh | FGF22 binding | AF4-AF9 inh
CCN(Cc1ccc(OC)c(F)c1)C(=O)C1CCCO1 (stereo not given) | 50* | 0 | 8 | 0 | -4
CNC(=O)C[C@@H]1CC[C@H]2[C@H](COc3ccc(NC(=O)c4ccc(F)cc4)cc3C(=O)N2C)O1 | -1 | 0 | -14 | 0 | -2
CN1CCN(S(=O)(=O)c2cccc(C(=O)Nc3cc(Cl)ccc3N3CCOCC3)c2)CC1 | 61* | 2 | 2 | 0 | 6
CO[C@H]1CN(C)C(=O)c2ccc(NS(=O)(=O)c3ccccc3C)cc2OC[C@@H](C)N(S(C)(=O)=O)C[C@@H]1C | 0 | -5 | -20 | 0 | -5
C[C@@H]1CCCCO[C@H](CN(C)Cc2ccc(C(=O)O)cc2)[C@@H](C)CN([C@@H](C)CO)C(=O)c2cc(NC(=O)c3ccccc3)ccc2O1 | 1 | 3 | -4 | 0 | -4
COc1ccc2c3c(n(C)c2c1)[C@H](CO)N(C(=O)C1CCOCC1)CC31CN(C(=O)C2CC2)C1 | 1 | 22* | 11 | 0 | -16
CCCNC(=O)N[C@H]1CC[C@@H](CCn2cc(-c3cccc(F)c3)nn2)O[C@@H]1CO | 2 | -2 | 1 | 0 | -1
CCN(Cc1ccccc1)C(=O)c1[nH]c2ccc(OC)cc2c1C | 3 | 5 | 1 | 0 | 3
CC(C)[C@@H]1CC2=C(C(=O)OC(C)(C)O2)[C@H](CCc2ccccc2)O1 | -5 | 42* | 2 | 0 | -6
O=C(COC(=O)c1nc(Cl)ccc1Cl)c1ccccc1Cl | 4 | 7 | -16 | 0 | -22
COCC(=O)N1[C@H](C#N)[C@H](c2ccccc2-c2ccccc2)[C@@H]1CO | -1 | 1 | 2 | 0 | -2
CCCNC(=O)N1CC2(C1)[C@H](c1ccccc1)[C@@H](CO)N2CC1CCOCC1 | 5 | 24* | -7 | 1 | -1
Cc1ccc(CSc2nc3ccccc3c(=O)[nH]2)cc1 | -2 | 2 | -4 | 0 | 1
O=C(Nc1cc(F)ccc1F)N1CC(=O)N2[C@H](CO)[C@@H](c3ccc(-c4ccccc4)cc3)[C@@H]2C1 | 2 | -14 | -5 | · | -4
CO[C@H]1CN(C)C(=O)c2ccc(NC(=O)c3cc(C)on3)cc2OC[C@@H](C)N(C)C[C@@H]1C | 3 | 21* | -2 | 0 | -3
CC(C)NC(=O)N1CC2(C1)[C@H](c1ccccc1)[C@@H](CO)N2C(=O)C1CCC1 | -2 | 1 | -15 | · | -3
CCCN(C)C[C@H]1OCCCC[C@H](C)Oc2ccc(NS(=O)(=O)c3c(C)noc3C)cc2C(=O)N([C@@H](C)CO)C[C@H]1C | -4 | 32* | 10 | 1 | -4
C[C@H](CO)N1C[C@H](C)[C@@H](CN(C)Cc2ccc(C(F)(F)F)cc2)Oc2ccc(N(C)C)cc2CC1=O | 2 | -4 | 4 | -1 | 33*
CC(C)NC(=O)N(C)C[C@H]1Oc2ccc(NC(=O)NC3CCCCC3)cc2CC(=O)N([C@H](C)CO)C[C@@H]1C | 3 | -7 | -5 | 0 | -4
COc1ccc(NC(=O)C2CC(=O)N=C(N)S2)cc1 (stereo not given) | 0 | 1 | -1 | 43* | 0
c1ccc(CNC23CC4CC(CC(C4)C2)C3)nc1 | 3 | 1 | -17 | 43* | -1
